Assay results from PubChem BioAssay (NCATS).
Results filed as inconclusive are left out. Unmarked numbers belong to inactive results. The source made the active and inactive calls. The call rests on the fitted dose curve; in most records, active means well fitted inhibition curve with a large enough effect; inconclusive means small, poorly fitted or top-dose-only effect; inactive means flat fitted curve, though single readings scatter.

The compounds below were run on CRL-7250 (assay: Cytotoxic Profiling of Annotated Libraries Using Quantitative High-Throughput Screening (AID 1296008; further: nearly all actives have a fitted effect of over 60% in size)). Conditions: Five cell lines viability, CellTiter-Glo ATP luminescence, 48-72 h; max response: active compounds read low.
Description: Cell-based phenotypic screening is a commonly used approach to discover biological pathways, novel drug targets, chemical probes and high-quality hit-to-lead molecules. Many hits identified from high-throughput screening campaign are ruled out through a series of follow-up potency, selectivity/specificity, and cytotoxicity assays. Prioritization of molecules with little or no cytotoxicity for a more in-depth downstream evaluation influence the future direction of projects, so cytotoxicity profiling of the screening libraries at early stage is essential for increasing the likelihood of candidate success. […] For the annotated library, we also examined the primary targets and mechanistic pathways regularly associated with cell death. To our knowledge, this is the first study to use high-throughput screening to profile large libraries for cytotoxicity assessment in both normal and cancer cell lines. In summary, the results generated here constitutes a valuable resource for the scientific community and provides insight on identifying cytotoxic compounds with particular mechanisms of action, and prioritizing compounds with suitable cytotoxicity profile for further evaluation.
A pintool (Kalypsys) was used to transfer 23 nL of compound solution to the 1536-well assay plates. After 48 or 72 hr incubation at 37 degree Celsius, 5% CO2 and 95% humidity, 2.5 uL of CellTiter-Glo (Promega) was dispensed into each well using a dispenser (Aspect Automation, St. Paul, MN) with solenoid valves (Lee Valves, Westbrook CT). Plates were left at room temperature for 10 min before imaging the ATP-coupled luminescence using a ViewLux microplate imager (PerkinElmer, Waltham, MA).
On the % scale 0 is the no-effect control and ±100 the full control effect; potency means the concentration at half of the fitted maximal effect.

Which max response does the source give for `COCCOCCOc1ccc(C2=N[C@@](C)(C(=O)O)CS2)c(O)c1` here?
The max response was -74.5%.

For `Cc1[nH]c(/C=C2\C(=O)Nc3ccc(F)cc32)c(C)c1C(=O)NC[C@H](O)CN1CCOCC1`, which Potency is on record?
The Potency was 6.51 µM (active).

How did the max response turn out when `CCC[C@@H](NC(=O)N1C(=O)C(CC)(CC)[C@@H]1Oc1ccc(C(=O)N2CCN(C)CC2)cc1)c1ccc2c(c1)OCO2` was run?
Its max response is -1.89%.

`C=C(C)[C@@H]1CC[C@]2(C(=O)O)CC[C@]3(C)C(CCC4[C@@]5(C)C[C@@H](O)[C@H](O)C(C)(C)C5CC[C@]43C)C12` (stereo not given in full) was tested. Which max response did it give?
The max response was 4.85%.

For `CC1CCC(n2c3cnccc3c3cnc(Nc4ccc5c(n4)CCN(C(=O)CO)C5)nc32)CC1` (stereo not given), which max response is on record?
The max response was -12.2%.

With `CC1OC2OC3C(OCC(O)C3O)OC(=O)C34CCC(C)(C)CC3C3=CCC5C6(C)CC(O)C(OC7OC(CO)C(O)C(O)C7OC7OCC(OC(=O)CC(C)(O)CC(=O)OC1C(OC1OCC(O)C(O)C1O)C2O)C(O)C7O)C(C)(CO)C6CCC5(C)C3(C)CC4O` (stereo not given) as the compound, how does the Potency read?
The Potency was 7.96 µM (active).

Which outcome does the source give for `CN(Cc1ccc(C(=O)O)cc1)c1ccc(OCc2c(-c3c(Cl)cccc3Cl)noc2C2CC2)nc1C(F)(F)F` here?
Its outcome is “inactive”.

`OCC(CO)(CO)NCC(O)Cn1c2ccc(Cl)cc2c2cc(Cl)ccc21` (stereo not given) was tested. Which max response did it give?
Its max response is -2.15%.

How did the max response turn out when `N#CCC(C1CCCC1)n1cc(-c2ncnc3[nH]ccc23)cn1` (stereo not given) was run?
The max response was -27.8%.

With `CCCCOc1ccc(-c2cncc(C(=O)NCc3cccnc3N3CCOCC3)c2)cc1Cl` as the compound, how does the max response read?
Its max response is -9.28%.

Which Potency does the source give for `COc1ccccc1-c1cc(Nc2cccc(CS(N)(=O)=O)c2)ncn1` here?
Its Potency is 16.4 µM (active).

For `CC(=O)c1c(OCCN2CCCCC2)c(OCCC(C)c2ccc(F)cc2)c2oc(C)nc2c1C` (stereo not given), which max response is on record?
The max response was -7.29%.

For `CC[C@H](CO)Nc1nc(Nc2cccc(-c3ccccn3)c2)c2ncn(C(C)C)c2n1`, which max response is on record?
The max response was -6.96%.

Which Potency does the source give for `CCN(CC)c1ccc(C(=C2C=CC(=[N+](CC)CC)C=C2)c2cc(S(=O)(=O)O)ccc2S(=O)(=O)[O-])cc1` here?
Its Potency is 5.31 µM (active).

`O=C(c1ccc(F)c(F)c1Nc1ccc(I)cc1F)N1CC(O)([C@@H]2CCCCN2)C1` was tested. Which Potency did it give?
The Potency was 7.31 µM (active).

Which outcome does the source give for `CC/C(=C(\c1ccc(O)cc1)c1ccc(OCCNC)cc1)c1ccccc1` here?
The outcome was “inactive”.

Which outcome does the source give for `CCC(=O)c1cc(-c2ccc(Cl)cc2)n(-c2ccc(S(N)(=O)=O)cc2)c1C` here?
The outcome was “inactive”.

Which max response does the source give for `CN(C)C(=O)c1cc2cnc(Nc3ccc(N4CCNCC4)cn3)nc2n1C1CCCC1` here?
Its max response is 3.25%.

With `N#Cc1c[nH]c2c(C(=O)N3CCN(CCc4ccc(F)cc4)CC3)cccc12` as the compound, how does the outcome read?
Its outcome is “inactive”.

`CC1CCN(C(c2ccc(F)cc2)c2ccc(C(C)C(=O)O)cc2-c2ccc(C(F)(F)F)cc2)CC1` (stereo not given) was tested. Which max response did it give?
Its max response is -3.89%.

`C=C1CC[C@@H]2[C@](C)(CO)[C@H](O)CC[C@@]2(C)[C@@H]1C/C=C1/C(=O)OC[C@@H]1O` was tested. Which max response did it give?
Its max response is -17.3%.

`Cc1ccc(CCCO)c(NCc2ccc3nc(NCCCN4CCOCC4)n(Cc4nc(C)ccc4O)c3c2)c1` was tested. Which Potency did it give?
Its Potency is 23.1 µM (active).

`CC(C)CCC[C@@H](C)[C@H]1CC[C@H]2[C@@H]3CC=C4C[C@@H](OC(=O)NCCN(C)C)CC[C@]4(C)[C@H]3CC[C@]12C` was tested. Which outcome did it give?
The outcome was “inactive”.

For `CC1(C)CC[C@]2(C(=O)OC3OC(CO)C(O)C(O)C3O)CC[C@]3(C)C(=CCC4[C@@]5(C)CC[C@H](OC6OC(C(=O)O)C(O)C(O)C6O)C(CO)(CO)C5CC[C@]43C)[C@@H]2C1` (stereo not given in full), which Potency is on record?
Its Potency is 2.46 µM (active).

`CNc1ccc([N+](=O)[O-])cc1-n1cnc(-c2ccc(C(F)(F)F)cc2)c1` was tested. Which max response did it give?
The max response was 1.42%.

`Cn1cc(-c2cnc3ccc4ccc(CS(=O)(=O)NCc5ccccn5)cc4c(=O)c3c2)cn1` was tested. Which max response did it give?
The max response was -6.66%.

`COc1cc(O)ccc1OCCNCC(O)COc1cccc2[nH]c3ccccc3c12` (stereo not given) was tested. Which max response did it give?
Its max response is -16.8%.

For `CC(=O)N1c2ccc(-c3ccc(C(=O)O)cc3)cc2C(Nc2ccc(Cl)cc2)CC1C` (stereo not given), which Potency is on record?
Its Potency is 1.03 µM (active).

`Cn1c(NC[C@@H](N)Cc2ccccc2)nc(-c2ccncc2)c(-c2ccc3ccccc3c2)c1=O` was tested. Which max response did it give?
The max response was -1.38%.

Which outcome does the source give for `COc1cc(-c2cc(-c3ccc(N4CCNCC4)cc3)cnc2C)cc(OC)c1OC` here?
The outcome was “inactive”.

Which Potency does the source give for `Cc1ccc2c(Nc3ccc(Cl)cc3)nccc2c1Nc1ncccc1-c1ncnc2nc[nH]c12` here?
The Potency was 14.6 µM (active).

`CC(C)N(CCCNC(=O)Nc1ccc(C(C)(C)C)cc1)C[C@H]1O[C@@H](n2cc(Br)c3c(N)ncnc32)[C@H](O)[C@@H]1O` was tested. Which max response did it give?
The max response was -23.7%.

Which max response does the source give for `CC(C)(C)c1ccc(CNC(=S)NCc2ccc(NS(C)(=O)=O)c(F)c2)cc1` here?
Its max response is -28.3%.

`CN(C)CCCNc1nc(CN2CCN(C(c3ccc(Cl)cc3)c3ccc(Cl)cc3)CC2)nc2ccccc12` was tested. Which max response did it give?
The max response was 1.9%.

`CC1CCC2C(C)(C)C(O)CCC2(C)C12Cc1c(O)cc3c(c1O2)CN(C(CCCN=C(N)N)C(=O)O)C3=O` (stereo not given) was tested. Which outcome did it give?
The outcome was “inactive”.

For `CNC(=O)c1cccc2cc(Oc3ccnc4cc(OCC5(N)CC5)c(OC)cc34)ccc12`, which Potency is on record?
Its Potency is 4.61 µM (active).

Which Potency does the source give for `CCOC(=O)c1cnn(-c2ccc(NC(=O)C(Cl)=C(Cl)Cl)cc2)c1C(F)(F)F` here?
Its Potency is 20.6 µM (active).

`COc1ccc(Cl)cc1[C@@]1(F)C(=O)Nc2cc(C(F)(F)F)ccc21` was tested. Which max response did it give?
The max response was -2.43%.

For `COc1ccc2c(c1)C[C@H](C(=O)Nc1ccc(-c3cn[nH]c3)cc1OCCN(C)C)CO2`, which Potency is on record?
Its Potency is 20.6 µM (active).

How did the max response turn out when `CC1CCN(c2cc(NC(=O)c3ccccc3)ncn2)CC1` was run?
Its max response is -6.14%.
